# A selection: hits, their analogues and other compounds. The true share with any hit is near 15%.
# VP16 counter: VP16 counterscreen qHTS for inhibitors of ROR gamma transcriptional activity | Drosophila S2 Gal4-VP16 UAS-luciferase, luminescence, 20 h | Potency, µM (top dose mostly 53.6 µM), for the others: top-dose activity, negative = inhibition, usual class: inhibitors | hit rate 3.5% among 310,000;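 note: Gal4-VP16 expression switched on by copper sulfate through the metallothionein promoter; nearly all actives have a fitted effect of over 50% in size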
# ELG1 DNA repair: qHTS screen for small molecules that inhibit ELG1-dependent DNA repair in human embryonic kidney (HEK293T) cells expressing luciferase-tagged ELG1; HEK293T ELG1-luciferase reporter, luminescence, 16 h; DNA damage induced by 5-fluorouridine; Potency, µM (series often up to 46.1 µM), inactives show at the top dose activity change, negative = inhibition, actives largely listed as inhibitors; hit rate 2.3% among 330,000; AID 504467, 2011; note: nearly all actives have a fitted effect of over 55% in size
#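 In this reporter screen, reduction of luminescence relative to DMSO vehicle indicated activity. Compounds and 5-fluorouridine were added together to 2,000 cells per well, incubated for 16 hr at 37 °C, then developed with ONE-Glo.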
# DT40 TDP1 no CPT: qHTS for Inhibitors of human tyrosyl-DNA phosphodiesterase 1 (TDP1): qHTS in cells in absence of CPT; DT40 Tdp1-/- hTDP1 cells, no CPT, ATP luminescence, 48 h; Potency, µM (highest dose often 46.2 µM), for the others: top-dose activity change, negative = growth inhibition, most hits filed as inhibitors; hit rate 15% among 420,000; AID 686978, 2013; note: nearly all actives have a fitted effect of over 55% in size
#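 Growth of hTDP1-complemented DT40 Tdp1-knockout cells is measured by ATP luminescence after at least 48 hr compound exposure at 37 °C, with DMSO substituting for the 20 nM CPT used in the parallel screen.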
# RORg inh: qHTS for inhibitors of ROR gamma transcriptional activity. Potency, µM (titrated, usually from 53.6 µM), without a hit: at the top dose activity change, negative = inhibition, hits mostly inhibitors. Nuclear receptor ROR-gamma (Mus musculus), P51450. hit rate 5.4% among 310,000. Drosophila S2 Gal4-RORgamma UAS-luciferase reporter, 20 h. AID 2551, 2010; note: nearly all actives have a fitted effect of over 60% in size
# Target sequence (P51450 whole entry, looked up, the tested form may be a part): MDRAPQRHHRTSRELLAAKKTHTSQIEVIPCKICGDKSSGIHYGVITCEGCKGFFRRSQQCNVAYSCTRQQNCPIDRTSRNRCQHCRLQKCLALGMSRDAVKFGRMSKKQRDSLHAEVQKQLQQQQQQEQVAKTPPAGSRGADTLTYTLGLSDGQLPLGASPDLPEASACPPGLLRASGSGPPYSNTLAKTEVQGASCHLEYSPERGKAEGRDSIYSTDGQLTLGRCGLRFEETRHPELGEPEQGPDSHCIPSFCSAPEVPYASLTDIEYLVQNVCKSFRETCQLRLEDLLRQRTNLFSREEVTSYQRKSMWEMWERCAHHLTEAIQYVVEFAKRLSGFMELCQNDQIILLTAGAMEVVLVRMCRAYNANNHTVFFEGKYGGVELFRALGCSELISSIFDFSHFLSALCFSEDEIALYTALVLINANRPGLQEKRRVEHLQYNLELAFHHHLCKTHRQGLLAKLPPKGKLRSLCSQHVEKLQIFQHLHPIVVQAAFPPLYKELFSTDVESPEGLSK
#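 Using a luciferase readout, inhibitors were identified by reduced reporter activity in Drosophila cells coexpressing a copper-inducible Gal4–ROR gamma fusion and UAS-driven Photinus luciferase, incubated 20 hr after 700 uM copper sulfate.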
# ALOX12 inh: Primary qHTS assay for inhibitors of human arachidonate 12S-lipoxygenase (ALOX12): Round 2; purified 12hLO, xylenol orange hydroperoxide absorbance; Potency, µM (top dose mostly 108 µM), inactives show at the highest dose activity change, negative = inhibition, hits mostly inhibitors; hit rate 1.1% among 580,000
#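 Hydroperoxide product was detected by ferrous iron/xylenol orange as the 573 to 405 nm absorbance ratio. Arachidonic acid at 40 uM (final) was turned over for 30 min at room temperature by 150 nM human 12hLO, pH 7.0 Hepes buffer, after 15 min compound preincubation.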
# DT40 TDP1 CPT: qHTS for Inhibitors of human tyrosyl-DNA phosphodiesterase 1 (TDP1): qHTS in cells in presence of CPT; Potency, µM (doses to about 46.2 µM), for the others: at the top dose activity change, negative = growth inhibition, usual class: inhibitors; hit rate 12% among 420,000; chicken DT40 Tdp1-/-;hTDP1 cells + 20 nM CPT, ATP luminescence, 48 h; note: nearly all actives have a fitted effect of over 55% in size
#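 Chicken DT40 Tdp1-/- cells stably complemented with human TDP1 were seeded at 400 cells/well in medium containing 20 nM camptothecin, exposed to pin-transferred compounds, and grown at 37 °C for at least 48 hr. Viability was read as ATP luminescence.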
# An asterisk follows results filed as active; ? = inconclusive; / = not tested or not shown; [ ] = remark or other dose. Calls come from the whole dose curve; as a rule, active = well fitted curve in the direction sought with a large enough effect; inconclusive = small, poorly fitted or top-dose-only effect, or another doubt; inactive = no such curve, though single readings can be large; an effect the other way counts as inactive or inconclusive. % is set by controls: 0 for no effect and ±100 for the full control effect; potency is the fitted concentration of half-maximal effect.
SMILES,VP16 counter,ELG1 DNA repair,DT40 TDP1 no CPT,RORg inh,ALOX12 inh,DT40 TDP1 CPT
O=C(Nc1nc2ccccc2s1)c1ccccc1,?,?,-25.4%,10µM*,9.0%,?
CSc1ccc(NS(=O)(=O)c2ccc(-n3cnnn3)cc2)cc1,?,10.6%,20.6µM*,?,0.0%,?
C[C@@H]1COC(=O)[C@H](NC(=O)OCC2c3ccccc3-c3ccccc32)C/C=C\C[C@@H](CC(=O)N[C@@H](CO)Cc2ccccc2)C(=O)N1,/,-19.1%,8.2µM*,/,?,8.2µM*
O=C1CC(SCCc2nc3ccccc3[nH]2)C(=O)N1c1ccc(F)c(Cl)c1 (stereo not given),/,/,-1.9%,/,?,-1.7%
O=C(Nc1ccc(Br)cc1)c1cc(-c2ccc3c(c2)OCO3)on1,-5.6%,4.3%,0.6%,-36.4%,18.7%,2.3%
CC(=O)N1CCCc2cc(S(=O)(=O)Nc3ccc4c(c3)OCO4)ccc21,-18.2%,9.3%,-26.6%,28.7%,-0.8%,-20.6%
CCOC(=O)N1CCN(S(=O)(=O)c2ccc3c(c2)SCC(=O)N3)CC1,-11.0%,20.6µM*,?,25.5%,0.0%,?
Cc1nn(-c2ccccc2)c2c1N(CCCC(=O)NCc1ccc(N(C)C)cc1)C(=O)CS2,/,/,23.1µM*,/,-16.3%,23.1µM*
CN(C)C(=O)c1ccc2c(c1)n(Cc1ccc(F)cc1)c(=O)c1ccnn12,/,/,/,/,8.0%,/
CC(=O)Nc1ccc(S(=O)(=O)N2CCN=C2SCc2ccccc2C)cc1,-10.4%,-10.1%,16.4µM*,?,-9.7%,?
COc1ccccc1NC(=S)NCCC(c1ccccc1)c1ccccc1,?,-16.5%,?,11.2µM*,35.5µM*,?
CCCCCCCCN1C(=O)[C@H](CC(=O)NCc2cccc3ccccc23)C[C@@]2(C(=O)OCC)CCCC=C12,/,/,16.4µM*,/,-26.0%,?
Cc1ccc(CN2CCCN(Cc3ccncc3)C(c3ccccc3)CC(=O)NCC2)o1 (stereo not given),/,/,/,/,62.0%,/
CCOC(=O)c1sc(NC(=O)c2cc(Cl)ccc2F)nc1C,/,/,/,/,3.3%,/
COc1ccc(OCC(O)CN2CCCCC2)cc1 (stereo not given),0.6%,12.1%,3.9%,-17.3%,2.2%,-0.7%
O=C(C[C@H]1NC(=O)c2ccccc2NC1=O)Nc1cccc2[nH]ccc12,/,/,/,/,13.0%,/
O=C(CCN1CCCCC1)c1ccc2c(c1)OCCO2,7.94µM*,10.3%,15.8µM*,11.2µM*,-29.9%,20.6µM*
Clc1ccccc1NN=Cc1ccccn1,/,/,-28.4%,/,?,-6.3%
CCc1nc(N2CCCCC2C)c2oc3ccccc3c2n1 (stereo not given),?,/,25.9µM*,17.8µM*,?,29.1µM*
CCOC(=O)c1cc2c(=O)n3ccccc3nc2n(Cc2ccco2)c1=NC(=O)c1ccc(OC)cc1,-9.3%,?,5.17µM*,-13.2%,19.9%,6.51µM*
CCOC(=O)N1CCN(C(=O)c2ccccc2NC(=O)COc2ccccc2)CC1,-13.6%,?,16.4µM*,29.7%,12.4%,?
Cc1cc(N2CCN(c3nc(-c4ccccc4)cs3)CC2)c2ccccc2n1,0.1%,?,20.6µM*,-1.3%,5.4%,23.1µM*
Cc1ccc(SCC(=O)Nc2nnc(-c3ccco3)o2)cc1,/,0.0%,29.1µM*,/,-10.9%,-5.6%
CCN(c1ccccc1)S(=O)(=O)c1cc(Br)cc2c1N(C(=O)C1CC1)CC2,/,/,18.4µM*,/,-15.7%,16.4µM*
Cc1ccccc1-c1nn2c(COc3ccccc3)nnc2s1,/,/,/,/,5.6%,/
SMILES,VP16 counter,ELG1 DNA repair,DT40 TDP1 no CPT,RORg inh,ALOX12 inh,DT40 TDP1 CPT
CCC(C)C(NC(=O)c1ccc(C(F)(F)F)cc1)C(=O)O (stereo not given),/,/,/,/,-1.2%,/
O=C(COc1ccccc1)N1CCC2(CC1)NC(=O)N(c1cccc(F)c1)N2,/,/,/,/,2.82µM*,/
C[C@@H](NC(=O)N1CCOC[C@H]1c1ncc(-c2ccc(F)cc2)[nH]1)c1ccccc1,/,/,/,/,36.0%[176 µM],/
O=C(Cc1ccccc1)NCc1n[nH]c(=S)n1-c1ccccc1,13.6%,-0.5%,4.1%,-33.5%,0.7%,17.6%
c1ccc(Nc2nc3ccccc3n3cnnc23)cc1,1.6%,9.3%,-24.6%,?,-10.7%,-25.8%
N#Cc1nc(-c2ccco2)oc1N1CCN(CC(=O)N(Cc2ccccc2F)C2CC2)CC1,/,/,/,/,39.1%,/
Cc1ccc2nc(NC(=O)c3ccc4c(c3)OCO4)sc2c1,?,?,-22.1%,7.94µM*,-21.0%,-12.8%
Cc1ccc(N(C)C(=O)c2cc(S(=O)(=O)N3CCc4ccccc43)cn2C)cc1,7.8%,-1.1%,?,14.4%,21.6%,?
Cc1cc(C)n(C(=O)c2cccc([N+](=O)[O-])c2)n1,-17.6%,17.2%,1.5%,-24.9%,0.0%,16.9%
COc1ccc(C(=O)Nc2nc3c(s2)C[C@@H]2[C@](C)(CO)[C@H](O)CC[C@@]2(C)[C@@H]3CC(=O)N2CCOCC2)cc1,/,/,/,/,89.1µM*,/
c1ccc(C[C@H]2CNCCN2CCc2cccc3ccccc23)cc1,/,28.3%,10.3µM*,/,?,?
COc1ccc(-c2cc(-c3cccc(NC(C)=O)c3)cn3cncc23)cn1,/,/,/,/,4.4%[176 µM],/
CCC1CCCCN1S(=O)(=O)c1ccc(C(=O)Nc2nnc(-c3ccccc3Cl)o2)cc1 (stereo not given),0.0079µM*,?,6.51µM*,0.282µM*,/,5.17µM*
CCOC(=O)N1CCN(c2c(NCc3ccc(F)cc3)c(=O)c2=O)CC1,-7.0%,?,3.26µM*,-9.1%,-3.0%,4.11µM*
COc1ccccc1/C=C1\SC(=S)N(CCC(=O)Nc2ccc(C(=O)O)c(O)c2)C1=O,-3.2%,-5.4%,-9.8%,-3.5%,?,20.3%
CC(/C=N/n1c(-c2ccccn2)n[nH]c1=S)=C\c1ccccc1,-9.0%,?,?,3.55µM*,?,-25.6%
O=C1/C(=C/c2ccccc2)Oc2ccccc21,-3.0%[10 µM],/,/,5.3%[10 µM],/,/
